Results reported in PubChem BioAssay (NCATS).
“And” between values parts separate entries of the source, which are not always exact repeats. Equal entries are not always repeated. Results filed as inconclusive are left out. The source made the active and inactive calls. Calls follow the shape of the dose curve; as a rule, active = well fitted curve in the direction sought with a large enough effect; inconclusive = small, poorly fitted or top-dose-only effect, or another doubt; inactive = no such curve, though single readings can be large; an effect the other way counts as inactive or inconclusive.

What was measured:
[1] = target: Cellular tumor antigen p53 (Homo sapiens) (UniProt P04637); assay: Primary qHTS for small molecule compounds that upregulate eGFP-tagged delta133p53alpha (in N-terminal) cells. (AID 2060322); conditions: NCI-H358 eGFP-delta133p53alpha fluorescence, 24 h; activation: hits give high values;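 also: cells pre-induced with doxycycline then dosed without doxycycline; series mostly up to about 56 µM; 0% = DMSO vehicle and 100% = reference activator; nearly all actives have a fitted effect of over 75% in size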
Chain of Cellular tumor antigen p53 (Homo sapiens) (P04637 whole entry, looked up): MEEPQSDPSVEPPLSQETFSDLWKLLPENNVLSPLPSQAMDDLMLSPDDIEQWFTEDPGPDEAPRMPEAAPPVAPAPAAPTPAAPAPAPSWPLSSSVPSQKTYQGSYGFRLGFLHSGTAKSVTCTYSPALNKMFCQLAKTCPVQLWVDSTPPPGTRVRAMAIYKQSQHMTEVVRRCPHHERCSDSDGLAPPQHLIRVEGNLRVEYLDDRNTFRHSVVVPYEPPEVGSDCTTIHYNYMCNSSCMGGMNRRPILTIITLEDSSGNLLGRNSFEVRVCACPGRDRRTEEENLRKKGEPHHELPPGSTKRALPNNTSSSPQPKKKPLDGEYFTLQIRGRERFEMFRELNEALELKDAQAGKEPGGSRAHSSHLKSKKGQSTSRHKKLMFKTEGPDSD
Procedure, shortened: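 NCI-H358 cells pre-induced 24 h with 10 ng/ml doxycycline for eGFP-delta133p53alpha, plated dox-free and exposed 24 h at 37C to titrated compounds. Fixed, Hoechst-stained; gated GFP peak intensity by laser scanning cytometry, normalized to DMSO (0%) and 57.5 uM 5-azacytidine (100%).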

[2] = target: Aldehyde dehydrogenase, mitochondrial (Homo sapiens) (UniProt P05091); assay: qHTS for Inhibitors of the Aldehyde Dehydrogenase Family (ALDH2) Primary screen (AID 2061308);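 also: plate controls were vehicle for no effect and reference inhibitor for full effect; nearly all actives have a fitted effect of over 55% in size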
[3] = target: Retinaldehyde dehydrogenase 3 (Homo sapiens) (UniProt P47895); assay: qHTS for Inhibitors of the Aldehyde Dehydrogenase Family (ALDH1A3) Validation screen (AID 2061312); also: % is scaled to controls: 0 for no effect and ±100 for the full control effect; nearly all actives have a fitted effect of over 45% in size
[4] = target: Retinaldehyde dehydrogenase 3 (Homo sapiens) (UniProt P47895); assay: qHTS for Inhibitors of the Aldehyde Dehydrogenase Family (ALDH1A3) Primary screen (AID 2061315);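 also: plate controls were DMSO vehicle for no effect and reference inhibitor for full effect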
[5] = BET inhibitor-based combinations targeting novel dependencies in MECOM-rearranged (r) AML: SET-2 cell line (AID 2202231); conditions: SET-2 AML cells viability, CellTiter-Glo luminescence, 48 h; viability: hits give low values, concentration not given here; also: nearly all actives have a fitted effect of over 35% in size; also: potency is read from the fitted curve at half-maximal effect;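 as to viability: plate controls were DMSO treated cells for no effect and wells without cells for full effect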
Procedure, shortened: (§1)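 500 cells/well; 11-pt dose curve; 48 h, standard incubator; CellTiter-Glo luminescence after 15 min RT; DMSO/empty-well normalization; AUC plus Z-AUC (mean-centered within each line).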

[6] = BET inhibitor-based combinations targeting novel dependencies in MECOM-rearranged (r) AML: HNT-34 cell line (AID 2202234); also: nearly all actives have a fitted effect of over 35% in size; also: potency is read from the fitted curve at half-maximal effect
Procedure, shortened: (§2)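 Cells were plated at 500 per well and exposed to each drug across an 11-point dose range for 48 hr at standard incubator conditions. Viability was read by CellTiter-Glo luminescence, and activity was expressed as AUC and per-cell-line Z-transformed AUC.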

[7] = BET inhibitor-based combinations targeting novel dependencies in MECOM-rearranged (r) AML: UCSD-AML1 cell line (AID 2202235); also: nearly all actives have a fitted effect of over 40% in size; also: potency is read from the fitted curve at half-maximal effect
Procedure, shortened: as §2

[8] = BET inhibitor-based combinations targeting novel dependencies in MECOM-rearranged (r) AML: AML-191 cell line (AID 2202236; also: nearly all actives have a fitted effect of over 35% in size; also: potency is read from the fitted curve at half-maximal effect)
Procedure, shortened: as §1

[9] = BET inhibitor-based combinations targeting novel dependencies in MECOM-rearranged (r) AML: AML-194 cell line (AID 2202237; also: nearly all actives have a fitted effect of over 40% in size; also: potency is read from the fitted curve at half-maximal effect)
Procedure, shortened: as §1

[10] = BET inhibitor-based combinations targeting novel dependencies in MECOM-rearranged (r) AML: OCI-AML3 cell line (AID 2202232); conditions: Potency: OCI-AML3 viability; also: nearly all actives have a fitted effect of over 35% in size; also: potency is read from the fitted curve at half-maximal effect
Procedure, shortened: as §1

[11] = BET inhibitor-based combinations targeting novel dependencies in MECOM-rearranged (r) AML: MV-4-11 cell line (AID 2202233); also: nearly all actives have a fitted effect of over 45% in size; also: potency is read from the fitted curve at half-maximal effect
Procedure, shortened: as §2

Cc1cccc(NC(=O)NC2N=C(c3ccccc3)c3ccccc3N(CC(=O)c3ccccc3C)C2=O)c1 (stereo not drawn)
inactive: activation [1] -13.8% | Potency [2] | Potency [3] | Potency [4]

CCc1nn(C)c(C(=O)NCc2ccc(Oc3ccc(C)cc3)cc2)c1Cl
inactive: activation [1] 1.43% | Potency [2] | Potency [3] | Potency [4]

O=C(N1CCOCC1)N1CCN(c2ccc(Cl)cc2)CC1
inactive: activation [1] 10% | Potency [2] | Potency [3] | Potency [4]

c1ccc(C2(c3ccccc3)OC[C@@H]([C@H]3CCCCN3)O2)cc1
inactive: activation [1] 2.86% | Potency [2] | Potency [3] | Potency [4]

Cc1ccc2c(c1)[C@H]1CN(C)CC[C@H]1N2C(=O)CSc1nnnn1-c1ccc(Cl)cc1
inactive: activation [1] -6.68% | Potency [2] | Potency [3] | Potency [4]

CN1C(=O)CN=C(c2ccccc2Cl)c2cc(Cl)ccc21
inactive: activation [1] -10% | Potency [2] | Potency [3] | Potency [4]

Cc1c(Cl)cccc1S(=O)(=O)Nc1nc(CC(=O)N2CCN(C)CC2)cs1
inactive: activation [1] -6.21% | Potency [2] | Potency [3] | Potency [4]

CC[C@H]1/C=C\C=C/C[C@@H](C)[C@H](O)[C@@](C)(O)C(=O)[C@@H](C)[C@H](O)[C@@H](C)C(=O)[C@@H](C)[C@H](O)[C@@H](C)/C=C\C(=O)O[C@@H]2[C@H](C)[C@H](CC1)O[C@]1(CC[C@H](C)[C@H](C[C@@H](C)O)O1)[C@H]2C
active: Potency [5] 4170 nM | Potency [6] 46.8 nM | Potency [7] 7420 nM | Potency [8] 1180 nM | Potency [9] 2950 nM
inactive: activation [1] 26.3% | Potency [2] | Potency [3] | Potency [4]

Cc1ccccc1CN1CCC(N2CCC(n3c(=O)[nH]c4ccccc43)CC2)CC1
inactive: activation [1] -15.8% | Potency [2] | Potency [3] | Potency [4]

CC(=O)N1N=C(c2ccc(N)cc2)c2cc3c(cc2C[C@H]1C)OCO3
inactive: activation [1] -0.955% | Potency [2] | Potency [3] | Potency [4] | Potency [10] | Potency [11] | Potency [6] | Potency [7] | Potency [8] | Potency [9]

CCCCCCn1c(=O)c(C(=O)Nc2ccc(C(=O)OCCC)cc2)c(O)c2ccccc21
inactive: activation [1] 4.3% | activity change, negative = inhibition [2] 11.3% [at 11.2 µM] | Potency [3] | activity change, negative = inhibition [4] 11.2% [at 11.2 µM]

CCCCCn1cc(C(=O)Oc2cccc3cccnc23)c2ccccc21
inactive: activation [1] -4.77% | Potency [2] | Potency [3] | Potency [4]

C[C@H]1CN(Cc2ccc(CC(=O)N3CCC(Nc4cccc(F)c4)CC3)cc2)CCN1
inactive: activation [1] -12.4% | Potency [2] | Potency [3] | Potency [4]

Cc1sc2c(c1C)C(c1ccc(Cl)cc1)=N[C@@H](CC(N)=O)c1nnc(C)n1-2
active: Potency [10] 105 nM | Potency [11] 83.3 nM | Potency [8] 209 nM
inactive: activation [1] 10% | Potency [2] | Potency [3] | Potency [4]

CC(C)[C@@H](CN1CC[C@@](C)(c2cccc(O)c2)[C@@H](C)C1)NC(=O)[C@H]1Cc2ccc(O)cc2CN1
inactive: activation [1] 29.1% | Potency [2] | Potency [3] | Potency [4]

CC(=O)Nc1ccc(OC[C@](C)(O)C(=O)Nc2ccc([N+](=O)[O-])c(C(F)(F)F)c2)cc1
inactive: activation [1] 44.3% and 23.4% | Potency [2] | Potency [3] | Potency [4] | viability [5] 114% | Potency [11] | Potency [6] | Potency [7] | Potency [8] | Potency [9]

O=C(O)C(=O)c1cn(Cc2ccccc2)c2ccc(-c3ccc(OC(F)(F)F)cc3)cc12
inactive: activation [1] -6.9% and -6.21% | Potency [2] | Potency [3] | Potency [4] | viability [5] 98.6% | Potency [6] | Potency [7] | Potency [8] | Potency [9]

Cc1c(Cl)c(OCC(=O)N2CCN(C)CC2)nc2sc(C(=O)NC3CC3)c(N)c12
inactive: activation [1] 5.25% | Potency [2] | Potency [3] | Potency [4]

OC1(c2ccc(Cl)cc2)c2ccccc2C2=NCCN21 (stereo not drawn)
inactive: activation [1] 6.21% | Potency [2] | Potency [3] | Potency [4]

O=C(Oc1ccc([N+](=O)[O-])cc1)N1CCN(Cc2cccc(Oc3ccccc3)c2)CC1
inactive: activation [1] 1.36% and 1.43% | Potency [2] | Potency [3] | Potency [4] | Potency [10] | Potency [6] | Potency [7] | Potency [8] | Potency [9]

NCCCCCNC1(c2ccccc2)CCCCC1
inactive: activation [1] -6.68% | Potency [2] | Potency [3] | Potency [4]

O=C(N1CCCCC1Cc1ccccc1)n1cc(-c2ccc(-c3ccccc3)cc2)nn1 (stereo not drawn)
inactive: activation [1] 1.43% | Potency [2] | Potency [3] | Potency [4]
